HIF act: HIF pathway transcriptional activation. activation, % at 7.5 µM (by protocol). 300,000 tested, 0.32% active. U2OS HRE-luciferase reporter, luminescence; normalized: DMSO 0%, desferrioxamine 100%;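 active = mean activation of at least 10% of the iron chelator positive control signal, with at least half of replicates also reaching 10%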
697 NFkB inh: lowers PMA/ionomycin-induced NF-kB signal in 697 B cells. inhibition, % at 4 µM. 697 B-cell NF-kB luciferase reporter, 16 h. AID 435022. 330,000 tested, 0.33% active; in the data active = inhibition above about 35%
F508del corr: CFTR F508del correction in bronchial cells | 350,000 tested, 0.36% active | activity (quench increase), % at 7.58 µM | CFBE cells, YFP halide quenching; stimulated with forskolin plus potentiator P3; % fluorescence drop versus neutral controls;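 active = mean added fluorescence quench of at least 8% versus neutral control, with both replicates also reaching 8%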;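 note: cells transiently co-express mutant CFTR-F508del with the halide-sensitive YFP; corrector assay measuring rescue of mutant channel to the surface after 24 h compound exposure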
Jurkat NFkB inh: inhibitors of the PMA/ionomycin-induced NF-kB reporter in Jurkat cells | AID 435003 | 330,000 tested, 0.53% active | inhibition, % at 4 µM | PMA/ionomycin-induced NF-kB luciferase reporter, luminescence; in the data active = inhibition above about 50%
697 NFkB conf: lowers PMA/ionomycin-induced NF-kB signal in 697 B cells. 697 B-cell NF-kB luciferase, 16 h. AID 449746. shares compounds with 697 NFkB inh. 2,000 tested, 35% active. inhibition, % at 4 µM; in the data active = inhibition mostly above about 28%, no sharp cut-off; inactive = mostly below about 22%
An asterisk follows results filed as active. Most compounds without a hit are left out; they make up all but 0.93% or so of the library.

For O=C(CNC(=O)c1cccc(OC(F)F)c1)OCC(=O)c1ccccc1 the results were HIF act -0.4, 697 NFkB inh 35.0*, F508del corr -4.3, Jurkat NFkB inh -9.3 and 697 NFkB conf 4.2.
Screening CCOc1ccc(-c2nc(CSCC(=O)NCC3CCCO3)c(C)o2)cc1 (stereo not drawn) returned HIF act 0.3, 697 NFkB inh 87.9*, F508del corr 0.0, Jurkat NFkB inh 9.0 and 697 NFkB conf 19.5.
Screening C[C@@H]1CN([C@@H](C)CO)S(=O)(=O)c2ccc(-c3cncnc3)cc2O[C@H]1CN(C)C(=O)C1CC1 returned F508del corr 1.9.
Cc1ccc(CNc2nc3ccccc3s2)s1 was read as HIF act -1.4, 697 NFkB inh -265.3, Jurkat NFkB inh -108.3 and 697 NFkB conf -292.8.
`CO[C@@H]1CN(C)C(=O)c2ccc(NC(=O)Nc3ccc(Cl)cc3)cc2OC[C@H](C)N(C(=O)Nc2c(C)noc2C)C[C@@H]1C` gave F508del corr 4.3.
COCC1CCCCN1C(=O)c1cc(COc2ccc3ncccc3c2)on1 (stereo not drawn) was read as HIF act -0.1, 697 NFkB inh -22.0, F508del corr -3.2 and Jurkat NFkB inh 42.1.
C[C@H](CO)N1C[C@H](C)[C@@H](CN(C)C(=O)Nc2ccc3c(c2)OCO3)Oc2ccc(NC(=O)c3ccncc3)cc2CC1=O was read as F508del corr -0.8.
For Cc1cccc2cc(CN(Cc3ccco3)C(=O)c3ccncc3)c(=O)[nH]c12 the results were HIF act 0.0, 697 NFkB inh 35.7*, Jurkat NFkB inh -0.6 and 697 NFkB conf -3.4.
Screening O=C(NCCC1CCCCN1S(=O)(=O)c1ccc(Cl)cc1)C(=O)NCc1ccncc1 (stereo not drawn) returned HIF act -0.6, 697 NFkB inh 45.2*, F508del corr -1.1, Jurkat NFkB inh 2.6 and 697 NFkB conf 42.9*.
O=C(C[C@@H]1CC[C@H]2[C@@H](COC[C@H](O)CN2Cc2cccc(Cl)c2)O1)Nc1nccs1 was read as F508del corr -0.4.
Screening COc1cccc(-c2cnc3c(c2)C(=O)N([C@H](C)CO)C[C@@H](C)[C@H](CN(C)C(C)=O)O3)c1 returned F508del corr -0.2.
Screening COc1ccc2c3c([nH]c2c1)[C@@H](CO)N(C(=O)Nc1ccc(F)cc1)CC31CCN(S(=O)(=O)c2ccccc2)CC1 returned F508del corr 5.1.
For O=C(Nc1ccc2nccnc2c1)c1cnccn1 the results were HIF act 4.1, 697 NFkB inh -14.9 and Jurkat NFkB inh -34.1.
c1ccc(COc2cccc(CN3CCCCC3)c2)cc1 was read as HIF act -0.6, 697 NFkB inh -3.2, F508del corr 3.4 and Jurkat NFkB inh -0.7.
For CCn1c(=O)cc(SCC(=O)N2CCCCC2)c2ccccc21 the results were HIF act -0.1, 697 NFkB inh 58.4*, Jurkat NFkB inh 23.6 and 697 NFkB conf 42.5*.
`Cc1ccnc2c1ccc1ccccc12` gave HIF act 0.0, 697 NFkB inh 9.3, F508del corr -2.7 and Jurkat NFkB inh -2.2.
`CC(C)c1ccc(S(=O)(=O)N2CCN(C(C)C(=O)Nc3ccccc3-c3ccccc3)CC2)cc1` (stereo not drawn) gave HIF act -0.2, 697 NFkB inh 35.1*, Jurkat NFkB inh 15.1 and 697 NFkB conf 15.3.
For CC1(C)Cc2c(C#N)c(SCCO)nc(N3CCOCC3)c2CO1 the results were HIF act 0.2, 697 NFkB inh 1.4, F508del corr -1.0 and Jurkat NFkB inh -17.5.
`CCn1c(SCC(=O)Nc2ccc3c(c2)n(C)c(=O)n3C)nnc1-c1ccncc1` gave HIF act -0.7, 697 NFkB inh -2.8, F508del corr -2.9 and Jurkat NFkB inh 5.3.
For C[C@H]1CN([C@@H](C)CO)S(=O)(=O)c2ccc(-c3ccc(F)cc3)cc2O[C@@H]1CN(C)C(=O)Nc1ccc(F)cc1 the results were F508del corr -6.5.
`COc1cc(-c2nc3ccccn3c2NCC2CCCO2)ccc1O` (stereo not drawn) gave HIF act 0.9, 697 NFkB inh 36.0*, Jurkat NFkB inh -3.6 and 697 NFkB conf 1.8.
For NC(=O)C1CCN(C(=O)COc2ccc3ccccc3c2Br)CC1 the results were HIF act 1.2, 697 NFkB inh 57.4*, F508del corr 1.3, Jurkat NFkB inh 8.6 and 697 NFkB conf 59.5*.
O=C(Nc1ccc(Cl)c(Cl)c1)N[C@@H]1CC[C@@H](CCNC(=O)c2ccc(F)cc2)O[C@@H]1CO was read as F508del corr 2.4.
For O=C(C[C@H]1C=C[C@H](NC(=O)CCN2CCCCC2)[C@@H](CO)O1)Nc1ccccc1 the results were F508del corr -0.3.
Screening COC(=O)c1sc(NC(=O)c2c(C)noc2C)nc1C returned HIF act 0.7, 697 NFkB inh 7.8, F508del corr 5.7 and Jurkat NFkB inh -1.6.
Screening c1ccc(-c2cn3c4c(sc3n2)CCCC4)cc1 returned 697 NFkB inh -335.5, F508del corr 0.0, Jurkat NFkB inh -7.8 and 697 NFkB conf -383.3.
For C=CCN1C(=O)[C@@]2(O[C@@H](CCn3cc(CCO)nn3)[C@H]([Si](C)(C)c3ccc(OC)cc3)[C@H]2C)c2cc(N3CCOC3=O)ccc21 the results were F508del corr 3.4.
`COc1ccc(S(=O)(=O)n2ccc(-c3cnc(-c4ccccc4)s3)n2)cc1` gave HIF act 3.4, 697 NFkB inh -22.8 and Jurkat NFkB inh -55.8.
`CCOc1cc(/C=C(/C#N)c2nc3ccccc3[nH]2)ccc1Oc1ccc([N+](=O)[O-])cn1` gave HIF act 2.5, 697 NFkB inh 39.7*, F508del corr 2.4, Jurkat NFkB inh 9.0 and 697 NFkB conf 7.4.
O=[N+]([O-])c1ccc(Sc2cc[n+]([O-])c3ccccc23)c([N+](=O)[O-])c1 was read as HIF act 2.7, 697 NFkB inh 36.6*, F508del corr 0.3, Jurkat NFkB inh 27.8 and 697 NFkB conf 49.7*.
For Cn1c(=O)n(C)c2cc(NC(=O)CSc3nnc(-c4ccccc4O)n3-c3ccccc3)ccc21 the results were HIF act -0.4, 697 NFkB inh 36.4*, Jurkat NFkB inh 7.4 and 697 NFkB conf 41.0*.
`CCn1c(C(=O)NCCCc2ccccc2)cc2sccc21` gave HIF act 0.3, 697 NFkB inh -0.5 and Jurkat NFkB inh 1.4.
`O=C1CCC2S/C(=C/Nc3ccc(C(F)(F)F)cc3)C(=O)N12` (stereo not drawn) gave HIF act -2.9, 697 NFkB inh 81.4*, F508del corr -1.1, Jurkat NFkB inh 30.3 and 697 NFkB conf 49.0*.

High-throughput results: PubChem, several laboratories
